Test results reported in the supplement of paper PMC11732987, “Enantioselective OTUD7B fragment discovery through chemoproteomics screening and high-throughput optimisation” (Communications Chemistry, 2025).

What was measured:
Test in all cases: log2 ratio of Biotin-Ahx-Ub-VS probe labelling (fragment/DMSO); higher = less target engagement (more negative = stronger competition), active = hit call of the paper (q ≤ 0.05, log2 ratio ≤ -1)
Conditions in all cases: compound concentration: 200 uM; treatment time: 3 h
USP19 = molecular target: T1, USP19 (UniProt O94966)
T1 sequence (whole entry): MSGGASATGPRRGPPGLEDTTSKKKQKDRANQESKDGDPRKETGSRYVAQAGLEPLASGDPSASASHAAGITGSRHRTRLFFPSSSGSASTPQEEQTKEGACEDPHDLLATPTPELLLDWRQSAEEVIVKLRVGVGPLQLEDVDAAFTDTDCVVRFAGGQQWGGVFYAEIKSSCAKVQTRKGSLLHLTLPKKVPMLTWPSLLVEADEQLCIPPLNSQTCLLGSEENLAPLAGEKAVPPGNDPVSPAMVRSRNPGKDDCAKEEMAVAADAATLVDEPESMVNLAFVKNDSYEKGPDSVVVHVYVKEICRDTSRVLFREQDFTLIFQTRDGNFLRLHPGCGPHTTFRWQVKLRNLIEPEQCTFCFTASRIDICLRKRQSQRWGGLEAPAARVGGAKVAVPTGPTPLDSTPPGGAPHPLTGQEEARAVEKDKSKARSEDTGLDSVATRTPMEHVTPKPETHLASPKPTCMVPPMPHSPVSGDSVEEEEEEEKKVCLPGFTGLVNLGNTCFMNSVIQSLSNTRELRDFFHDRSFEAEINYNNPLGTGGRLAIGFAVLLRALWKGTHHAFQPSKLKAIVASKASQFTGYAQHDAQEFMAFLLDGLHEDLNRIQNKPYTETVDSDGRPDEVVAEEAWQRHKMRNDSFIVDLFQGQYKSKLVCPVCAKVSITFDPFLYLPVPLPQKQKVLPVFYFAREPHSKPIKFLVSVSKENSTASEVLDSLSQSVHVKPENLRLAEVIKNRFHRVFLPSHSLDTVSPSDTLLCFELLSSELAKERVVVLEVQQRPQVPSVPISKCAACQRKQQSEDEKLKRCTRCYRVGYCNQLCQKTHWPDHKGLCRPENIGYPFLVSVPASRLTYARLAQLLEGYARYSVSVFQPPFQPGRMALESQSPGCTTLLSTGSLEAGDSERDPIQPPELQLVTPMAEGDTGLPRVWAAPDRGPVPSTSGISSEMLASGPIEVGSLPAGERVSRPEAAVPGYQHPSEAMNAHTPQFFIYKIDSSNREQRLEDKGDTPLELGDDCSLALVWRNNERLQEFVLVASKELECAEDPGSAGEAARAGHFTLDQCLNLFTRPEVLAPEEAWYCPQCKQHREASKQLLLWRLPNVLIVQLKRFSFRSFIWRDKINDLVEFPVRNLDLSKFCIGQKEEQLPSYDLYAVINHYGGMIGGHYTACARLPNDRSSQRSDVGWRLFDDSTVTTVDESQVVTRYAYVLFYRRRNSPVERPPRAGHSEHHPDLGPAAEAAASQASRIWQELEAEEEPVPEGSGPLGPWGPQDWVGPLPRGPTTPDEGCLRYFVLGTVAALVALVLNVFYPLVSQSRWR
In short: (§1)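 Average log2 ratios of fragment over vehicle were obtained by unpaired t-test from global-median-normalised Spectronaut label-free quantities. Proteins with ≥2 unique peptides were included. HEK293T lysate (495 µg per sample) was treated in triplicate with fragment at 200 µM or vehicle for 3 h, then with Biotin-Ahx-Ub-VS at 0.5 µM final for 1 h, and labelled DUBs were NeutrAvidin-enriched and run by diaPASEF LC-MS/MS.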

USP22 = molecular target: T2, USP22 (UniProt Q9UPT9)
T2 sequence (whole entry): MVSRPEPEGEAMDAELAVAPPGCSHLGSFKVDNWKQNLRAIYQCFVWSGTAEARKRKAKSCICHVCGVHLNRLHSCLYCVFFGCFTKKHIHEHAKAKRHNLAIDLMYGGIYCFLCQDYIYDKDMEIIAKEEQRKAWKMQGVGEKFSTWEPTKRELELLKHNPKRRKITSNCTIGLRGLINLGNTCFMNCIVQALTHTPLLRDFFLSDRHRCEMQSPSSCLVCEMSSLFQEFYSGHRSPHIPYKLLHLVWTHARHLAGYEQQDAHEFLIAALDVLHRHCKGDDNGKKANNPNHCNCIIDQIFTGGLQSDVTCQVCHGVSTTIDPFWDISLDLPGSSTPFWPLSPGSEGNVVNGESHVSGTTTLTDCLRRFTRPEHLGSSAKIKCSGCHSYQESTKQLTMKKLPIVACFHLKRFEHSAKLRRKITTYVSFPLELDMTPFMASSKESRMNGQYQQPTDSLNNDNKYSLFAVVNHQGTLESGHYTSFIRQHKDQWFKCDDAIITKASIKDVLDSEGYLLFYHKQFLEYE
In short: as §1

USP24 = USP24 (UniProt Q9UPU5)
In short: as §1

USP25 = molecular target: T3, USP25 (UniProt Q9UHP3)
T3 sequence (whole entry): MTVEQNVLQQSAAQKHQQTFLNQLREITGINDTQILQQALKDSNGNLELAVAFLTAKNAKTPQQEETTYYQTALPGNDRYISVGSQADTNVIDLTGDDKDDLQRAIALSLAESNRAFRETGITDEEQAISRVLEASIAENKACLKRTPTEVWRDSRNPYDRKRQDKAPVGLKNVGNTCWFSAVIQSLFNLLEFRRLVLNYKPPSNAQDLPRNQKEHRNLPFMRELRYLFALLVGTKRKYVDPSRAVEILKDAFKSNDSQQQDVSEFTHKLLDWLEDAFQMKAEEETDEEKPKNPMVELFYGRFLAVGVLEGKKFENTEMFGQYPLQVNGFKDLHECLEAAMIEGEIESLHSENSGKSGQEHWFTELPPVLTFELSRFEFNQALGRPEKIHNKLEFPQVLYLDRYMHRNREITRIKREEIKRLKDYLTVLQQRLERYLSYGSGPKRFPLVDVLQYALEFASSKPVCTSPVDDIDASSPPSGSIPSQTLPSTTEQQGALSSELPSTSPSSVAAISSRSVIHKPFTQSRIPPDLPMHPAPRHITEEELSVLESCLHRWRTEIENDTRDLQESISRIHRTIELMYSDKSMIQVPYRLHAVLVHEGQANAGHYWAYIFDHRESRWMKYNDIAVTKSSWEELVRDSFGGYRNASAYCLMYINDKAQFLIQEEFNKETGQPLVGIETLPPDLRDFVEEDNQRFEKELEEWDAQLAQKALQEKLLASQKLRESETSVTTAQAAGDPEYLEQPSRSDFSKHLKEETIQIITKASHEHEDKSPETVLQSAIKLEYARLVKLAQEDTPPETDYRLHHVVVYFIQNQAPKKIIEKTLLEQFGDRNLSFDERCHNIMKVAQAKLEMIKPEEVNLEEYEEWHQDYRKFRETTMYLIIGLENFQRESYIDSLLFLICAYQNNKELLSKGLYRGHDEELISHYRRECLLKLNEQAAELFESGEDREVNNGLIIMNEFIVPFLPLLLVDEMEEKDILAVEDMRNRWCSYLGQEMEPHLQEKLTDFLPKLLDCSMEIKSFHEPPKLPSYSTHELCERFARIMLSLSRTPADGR
In short: as §1

USP28 = molecular target: T4, USP28 (UniProt Q96RU2)
T4 sequence (whole entry): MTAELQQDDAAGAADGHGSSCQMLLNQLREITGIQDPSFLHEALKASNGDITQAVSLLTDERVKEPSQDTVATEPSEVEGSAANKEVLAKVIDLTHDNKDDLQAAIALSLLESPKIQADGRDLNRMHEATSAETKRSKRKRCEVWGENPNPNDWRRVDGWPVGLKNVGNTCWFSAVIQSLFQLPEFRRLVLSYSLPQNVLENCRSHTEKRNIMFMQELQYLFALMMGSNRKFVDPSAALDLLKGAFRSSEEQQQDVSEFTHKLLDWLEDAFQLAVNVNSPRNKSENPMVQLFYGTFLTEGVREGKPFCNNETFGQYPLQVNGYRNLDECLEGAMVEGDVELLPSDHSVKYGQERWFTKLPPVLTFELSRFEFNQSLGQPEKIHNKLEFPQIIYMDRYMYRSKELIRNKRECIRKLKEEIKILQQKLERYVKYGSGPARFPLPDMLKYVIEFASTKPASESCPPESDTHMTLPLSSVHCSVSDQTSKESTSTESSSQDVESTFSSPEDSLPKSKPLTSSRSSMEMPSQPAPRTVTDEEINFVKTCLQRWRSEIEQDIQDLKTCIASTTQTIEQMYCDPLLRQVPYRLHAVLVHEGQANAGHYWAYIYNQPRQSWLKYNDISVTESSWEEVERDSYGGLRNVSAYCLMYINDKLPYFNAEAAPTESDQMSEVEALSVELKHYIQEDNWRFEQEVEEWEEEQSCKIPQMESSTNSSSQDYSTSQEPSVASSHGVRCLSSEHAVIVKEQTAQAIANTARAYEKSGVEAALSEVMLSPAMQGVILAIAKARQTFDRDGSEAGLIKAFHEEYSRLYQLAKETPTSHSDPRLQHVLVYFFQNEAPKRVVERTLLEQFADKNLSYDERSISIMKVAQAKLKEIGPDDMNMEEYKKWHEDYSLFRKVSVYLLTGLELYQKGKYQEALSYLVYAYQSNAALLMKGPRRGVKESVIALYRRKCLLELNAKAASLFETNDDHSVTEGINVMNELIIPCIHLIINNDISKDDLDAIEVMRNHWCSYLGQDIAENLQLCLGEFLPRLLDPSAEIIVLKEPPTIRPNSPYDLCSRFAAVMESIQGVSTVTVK
In short: as §1

Measured: log2 ratio of Biotin-Ahx-Ub-VS probe labelling

Chain of USP24 (Q9UPU5 whole entry): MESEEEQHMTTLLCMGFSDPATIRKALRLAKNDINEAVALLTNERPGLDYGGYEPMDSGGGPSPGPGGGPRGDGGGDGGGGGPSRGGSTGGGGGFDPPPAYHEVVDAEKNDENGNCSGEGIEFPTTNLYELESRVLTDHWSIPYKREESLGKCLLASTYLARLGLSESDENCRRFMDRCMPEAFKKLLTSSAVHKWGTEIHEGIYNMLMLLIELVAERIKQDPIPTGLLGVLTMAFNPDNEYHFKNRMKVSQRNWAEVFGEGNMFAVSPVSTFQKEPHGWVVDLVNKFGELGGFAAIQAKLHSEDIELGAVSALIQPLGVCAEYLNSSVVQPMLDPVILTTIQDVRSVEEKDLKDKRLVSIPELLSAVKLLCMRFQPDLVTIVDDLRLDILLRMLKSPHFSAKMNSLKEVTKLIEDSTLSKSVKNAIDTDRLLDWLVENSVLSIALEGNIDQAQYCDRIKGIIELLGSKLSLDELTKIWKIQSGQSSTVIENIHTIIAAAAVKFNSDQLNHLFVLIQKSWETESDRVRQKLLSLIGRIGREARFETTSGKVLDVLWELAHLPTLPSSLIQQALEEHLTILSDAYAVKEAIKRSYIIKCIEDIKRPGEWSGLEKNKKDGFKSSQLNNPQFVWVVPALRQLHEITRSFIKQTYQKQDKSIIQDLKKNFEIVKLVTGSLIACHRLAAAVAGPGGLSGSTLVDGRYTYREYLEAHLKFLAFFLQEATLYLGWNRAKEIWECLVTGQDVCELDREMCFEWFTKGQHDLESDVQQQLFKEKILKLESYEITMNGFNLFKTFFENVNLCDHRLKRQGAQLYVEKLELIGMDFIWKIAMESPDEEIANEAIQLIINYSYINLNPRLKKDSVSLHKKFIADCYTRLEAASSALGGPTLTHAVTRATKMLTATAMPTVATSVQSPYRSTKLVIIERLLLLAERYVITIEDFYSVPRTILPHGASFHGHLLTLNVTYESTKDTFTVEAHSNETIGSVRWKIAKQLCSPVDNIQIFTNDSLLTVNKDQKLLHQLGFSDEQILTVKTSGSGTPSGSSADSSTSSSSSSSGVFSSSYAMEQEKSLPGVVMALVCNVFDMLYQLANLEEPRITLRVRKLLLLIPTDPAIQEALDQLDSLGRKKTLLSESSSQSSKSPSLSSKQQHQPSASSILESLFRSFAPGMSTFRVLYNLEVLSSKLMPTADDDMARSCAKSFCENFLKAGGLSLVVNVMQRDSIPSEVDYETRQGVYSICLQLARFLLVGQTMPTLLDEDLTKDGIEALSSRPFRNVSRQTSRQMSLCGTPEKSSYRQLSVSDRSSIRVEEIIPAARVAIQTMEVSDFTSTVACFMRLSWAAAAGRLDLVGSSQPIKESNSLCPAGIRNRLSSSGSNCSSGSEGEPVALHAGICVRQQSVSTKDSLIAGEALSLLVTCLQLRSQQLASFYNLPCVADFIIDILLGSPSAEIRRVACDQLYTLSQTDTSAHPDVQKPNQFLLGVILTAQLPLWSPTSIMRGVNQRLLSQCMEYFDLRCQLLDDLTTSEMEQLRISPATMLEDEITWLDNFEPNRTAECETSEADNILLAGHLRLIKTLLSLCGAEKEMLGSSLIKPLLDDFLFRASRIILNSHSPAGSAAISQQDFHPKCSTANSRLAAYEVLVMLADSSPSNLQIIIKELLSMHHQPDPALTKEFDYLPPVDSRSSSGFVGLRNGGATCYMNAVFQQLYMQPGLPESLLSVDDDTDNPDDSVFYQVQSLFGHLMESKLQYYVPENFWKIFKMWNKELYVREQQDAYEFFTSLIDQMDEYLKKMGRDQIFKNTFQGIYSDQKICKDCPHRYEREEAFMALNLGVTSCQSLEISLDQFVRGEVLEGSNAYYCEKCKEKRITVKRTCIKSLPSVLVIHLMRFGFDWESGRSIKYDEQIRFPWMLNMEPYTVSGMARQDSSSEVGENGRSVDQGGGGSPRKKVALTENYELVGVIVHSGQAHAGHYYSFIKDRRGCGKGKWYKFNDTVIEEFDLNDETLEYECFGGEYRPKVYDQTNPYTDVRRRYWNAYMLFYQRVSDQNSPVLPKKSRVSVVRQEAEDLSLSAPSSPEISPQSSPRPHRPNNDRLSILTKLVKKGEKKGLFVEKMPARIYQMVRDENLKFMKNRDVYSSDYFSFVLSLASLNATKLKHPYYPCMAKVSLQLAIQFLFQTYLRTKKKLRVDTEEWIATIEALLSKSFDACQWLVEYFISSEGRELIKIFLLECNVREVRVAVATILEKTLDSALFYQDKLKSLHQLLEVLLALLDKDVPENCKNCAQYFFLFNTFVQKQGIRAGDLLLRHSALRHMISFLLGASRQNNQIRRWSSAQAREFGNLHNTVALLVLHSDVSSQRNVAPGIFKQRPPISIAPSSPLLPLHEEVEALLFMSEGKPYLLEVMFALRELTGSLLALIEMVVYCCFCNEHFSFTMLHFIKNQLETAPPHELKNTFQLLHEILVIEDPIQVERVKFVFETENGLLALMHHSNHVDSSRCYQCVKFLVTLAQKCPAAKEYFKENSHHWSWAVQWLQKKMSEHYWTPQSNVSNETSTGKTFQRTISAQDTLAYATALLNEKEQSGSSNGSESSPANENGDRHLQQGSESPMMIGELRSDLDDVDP

O=C(CCl)NCC(=O)N1CCCC1
inactive: USP19 0.114 | USP22 -0.00438 | USP24 -0.074 | USP25 0.037 | USP28 -0.302
